# Measured values reported in publication PMC4336329 (PLoS ONE, 2015).
# Out of some 310,000 compounds screened, about 14,000 (4.5%) showed an effect of 50% or more. The effect is printed as a negative number. Only a selection was taken, and strong results are over-represented in it overall.
# Biological target: human ether-à-go-go-related gene (hERG) potassium channel (human, UniProt Q12809)
# Experiment: primary screen, population patch clamp on CHO cells stably expressing hERG; higher = less effect of the substance
# 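Note: peak tail current of the secondary pulse compared with the same well before compound.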
# Chain of human ether-à-go-go-related gene (hERG) potassium channel (Q12809 whole entry, looked up): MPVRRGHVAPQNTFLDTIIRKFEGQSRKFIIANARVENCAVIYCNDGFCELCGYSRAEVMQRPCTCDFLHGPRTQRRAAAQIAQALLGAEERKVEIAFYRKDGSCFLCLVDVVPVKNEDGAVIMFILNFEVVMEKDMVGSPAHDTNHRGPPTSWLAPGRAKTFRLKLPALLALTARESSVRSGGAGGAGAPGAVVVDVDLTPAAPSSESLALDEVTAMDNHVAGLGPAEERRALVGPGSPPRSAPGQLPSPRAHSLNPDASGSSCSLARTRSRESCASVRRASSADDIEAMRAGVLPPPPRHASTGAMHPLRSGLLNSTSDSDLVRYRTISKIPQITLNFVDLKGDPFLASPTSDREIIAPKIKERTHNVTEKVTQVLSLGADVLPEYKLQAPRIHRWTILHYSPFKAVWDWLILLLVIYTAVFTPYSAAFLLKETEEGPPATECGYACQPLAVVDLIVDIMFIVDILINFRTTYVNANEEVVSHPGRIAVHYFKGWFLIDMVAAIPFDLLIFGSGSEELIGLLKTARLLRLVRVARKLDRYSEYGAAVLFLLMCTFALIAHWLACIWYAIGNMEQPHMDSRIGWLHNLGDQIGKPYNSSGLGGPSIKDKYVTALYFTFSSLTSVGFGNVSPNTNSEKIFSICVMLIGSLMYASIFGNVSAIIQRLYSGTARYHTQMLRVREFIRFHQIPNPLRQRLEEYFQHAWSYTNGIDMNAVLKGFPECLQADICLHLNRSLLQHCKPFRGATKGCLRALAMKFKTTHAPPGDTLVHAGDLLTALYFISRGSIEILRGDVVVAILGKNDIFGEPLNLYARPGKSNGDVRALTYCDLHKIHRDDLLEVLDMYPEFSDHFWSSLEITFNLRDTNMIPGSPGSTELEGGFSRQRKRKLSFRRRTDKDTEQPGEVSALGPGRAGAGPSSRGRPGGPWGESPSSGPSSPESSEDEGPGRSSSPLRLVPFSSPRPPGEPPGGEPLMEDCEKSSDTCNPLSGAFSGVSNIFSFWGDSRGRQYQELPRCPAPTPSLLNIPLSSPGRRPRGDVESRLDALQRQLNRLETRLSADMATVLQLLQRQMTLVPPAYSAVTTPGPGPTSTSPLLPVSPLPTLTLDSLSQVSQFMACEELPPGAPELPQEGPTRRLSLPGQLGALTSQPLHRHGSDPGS
row,Structure (SMILES),"hERG current change (%, negative = inhibition) at 10uM [%]"
1,COc1ccc(N2CCN(C(=O)COC(=O)CCOc3ccccc3C)CC2)cc1,-62.5
2,Cc1nc2ccccn2c1P(=Nc1ccccc1)(N(C)C)N(C)C,-52.5
3,Cc1sc2ncnc(N/N=C/c3ccccc3O)c2c1C,-1.58
4,Cc1nc(SCc2c(Cl)cccc2Cl)nc(OC(=O)N(C)C)c1C,-4.32
5,OC(c1ccc(F)cc1)(c1ccc(F)cc1)[C@@H]1CCCN1,7.57
6,O=C(CC(NS(=O)(=O)c1ccc(Cl)cc1)c1ccco1)NC1CCCC1 (stereo not drawn),-8
7,COc1ccc(C(CCNCc2ccc(OC)c(OC)c2)c2ccc(F)cc2)cc1 (stereo not drawn),-71.3
8,Cc1ccc(NC(=O)c2cccs2)cc1NC(=O)c1cccc(F)c1,5.36
9,Cc1c(C)n(CCCN(C)C)c2ncnc(Nc3ccccc3)c12,-29.3
10,CC1(c2ccccc2)NC(=O)N(CC(=O)Nc2cc(S(=O)(=O)N3CCOCC3)ccc2Cl)C1=O (stereo not drawn),-7.82
11,CC(=O)c1cnc2c(-c3ccc(Cl)cc3)cnn2c1C,-1.45
12,Cc1c(CN(C)Cc2cn(C)nc2-c2ccccc2F)[nH]c2ccccc12,-6.24
13,CCOC(=O)N1CCC(N2Cc3cccc(C(=O)Nc4cc(F)ccc4F)c3C2=O)CC1,-23.1
14,COc1cc(CN2CCN(C(=O)c3cccc4ccccc34)CC2)cc(OC)c1OC.O=C(O)C(=O)O,4.24
15,Cc1cc(=O)n(C)c(=O)n1CCCNc1ccccc1.O=C(O)C(=O)O,-4.01
16,O=C(Cc1ccc(F)cc1)N1CCC(N2CCC(C(=O)N3CCOCC3)CC2)CC1,9.76
17,Cc1cc(Cl)ccc1OCCCC(=O)N1CCN(C)CC1,-30
18,CC(C)(C)c1ccc(OCC(=O)NCCN2CCCC2)cc1.Cl,-33.7
19,CC(C)c1ccc(NC(=S)N(C)CCc2ccccn2)cc1,-8.91
20,COc1cc2c(c(OC)c1OC)-c1c(cc3c(c1OC)OCO3)C1OC2[C@@H](C)[C@H]1C (stereo partly drawn),-4.76
21,CC1CC(C)CN(C(=O)c2nn(C)c3c2CS(=O)(=O)c2ccccc2-3)C1 (stereo not drawn),-12.7

row,Structure (SMILES),"hERG current change (%, negative = inhibition) at 10uM [%]"
1,O=C(CSc1nc(=O)n(CCCN2CCOCC2)c2c1CCCC2)Nc1cccc([N+](=O)[O-])c1,-67.7
2,COc1ccc2cc(C(c3nnnn3Cc3ccc(F)cc3)N3CCCCCC3)c(=O)[nH]c2c1 (stereo not drawn),-23.3
3,CN(CCCNC(=O)CCC(=O)N1CCOc2ccccc21)Cc1ccccc1,-30.7
4,CCN1CCN(C(c2ccc(C(F)(F)F)cc2)c2ccc3cccnc3c2O)CC1 (stereo not drawn),-25.3
5,CN(CCOc1ccccc1)C(=O)c1ccc(OC2CCN(C(=O)C3CC3)CC2)cc1,-25.7
6,COc1ccc(C(=O)Nc2nnc(S(=O)(=O)N(C)Cc3ccccc3)s2)cc1,7.21
7,COc1ccc(-n2c(SCCNCCO)nc3sc4c(c3c2=O)CCCC4)cc1,-55.7
8,CCOc1ccc(-n2c(SCC(=O)OC)nc3sc4c(c3c2=O)CCN(C)C4)cc1,-0.924
9,Cc1ccc2nc3c(cc(C(=O)NCc4ccco4)c(=N)n3Cc3ccco3)c(=O)n2c1,-77
10,Cc1ccc(C(=O)OCc2cn(-c3ccccc3)nn2)cc1,-7.92
11,Cc1ccc(NC(=O)CSCC(=O)N2CCN(c3cccc(C(F)(F)F)c3)CC2)cc1,-13
12,O=C1/C(=C\c2ccc([N+](=O)[O-])cc2)CCc2ccccc21,-6.6
13,Cc1cc(OCC(=O)NC(C)(C)C)ccc1Cl,7.04
14,COCCCN(C(=O)c1cc(C)oc1C)c1c(N)n(CC(C)C)c(=O)[nH]c1=O,7.78
15,CCCC(C(=O)OCCN(CC)CC)(c1ccccc1)c1ccccc1.Cl,-53.9
16,O=C(CN1C(=O)c2cccc3cccc1c23)N1CCN(c2ccc(F)cc2)CC1,9.69
17,CCNC(=S)NNC(=O)CCn1cc(C)cn1,20.7
18,CN(CCNC(=O)C1CCC(=O)N(Cc2ccc(Cl)cc2)C1)CCc1ccccc1 (stereo not drawn),-72.6
19,CC(=O)NC(Nc1nc2c(s1)CCCC2)(C(F)(F)F)C(F)(F)F,23.8
20,CC1CCCC(C)N1CC(O)COc1c(F)cc(Br)cc1F.Cl (stereo not drawn),-57.7
21,COc1cccc(-n2c(SCC(N)=O)nnc2-c2ccco2)c1,13.7
